The supplement of paper PMC10338343
± gives the standard deviation.

Test system: MILI (PIWIL2) piRISC loaded with L1MC piRNA (26 nt)
Test: pre-steady-state target cleavage rate (min^-1); guide: L1MC piRNA 5'p-UAACUAAAUACUAUGCAAGCUGUAGG; MIWI and MILI are mouse PIWI proteins and EfPiwi is from a freshwater sponge; tags in brackets are library labels; higher = faster piRNA-guided slicing of the target
In short: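 The pre-steady-state cleavage rate came from a burst-and-steady-state fit to pooled data from three Cleave-'n-Seq trials, in which uncleaved targets were sequenced and normalised to depth and to weakly complementary targets. Each reaction held 0.1 nM transcribed, DNA-blocked target RNA library and 1 nM active affinity-purified piRISC carrying one synthetic guide, with or without 500 nM GTSF1 partner protein, in HEPES–potassium acetate buffer at 33 °C for 0–8 or 0–960 min. k3 was capped at 0.0001 min^-1.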

[1] = auxiliary factor: 500 nM mouse GTSF1
[2] = auxiliary factor: none (no GTSF1)

## UCCUGGAUGUCGUUGCACAGUAUUUAGUUA
[1]
  pre-steady-state target cleavage rate: 0.0899 ± 0.011
[2]
  pre-steady-state target cleavage rate: 0.00642 ± 0.0028

## UCCUGGUACAGCAUUGCAUAGUAUUUAGUUA
[1]
  pre-steady-state target cleavage rate: 0.257 ± 0.039
[2]
  pre-steady-state target cleavage rate: 0.0159 ± 0.0049

## UCCUGGAUGAGCUUGCAUAGUUAUUAGUUA
[1]
  pre-steady-state target cleavage rate: 0.00731 ± 0.0048
[2]
  pre-steady-state target cleavage rate: 0.00364 ± 0.0023

## UCCUGGAUGUGCUAGCAUAGUAUUUAGUAA
[1]
  pre-steady-state target cleavage rate: 0.12 ± 0.017
[2]
  pre-steady-state target cleavage rate: 0.00339 ± 0.0027

## UCCUGGAUGUCGAUGCAUAGUUUUUAGUUA
[1]
  pre-steady-state target cleavage rate: 0.0108 ± 0.0042
[2]
  pre-steady-state target cleavage rate: 0.0052 ± 0.002

## UCCUGGAACAGCUAGCAUUGUAUUUAGUUA
[1]
  pre-steady-state target cleavage rate: 0.164 ± 0.013
[2]
  pre-steady-state target cleavage rate: 0.0074 ± 0.0021

## UCCUGGAACUGCUUGCAUAGUAUUUAGUAA
[1]
  pre-steady-state target cleavage rate: 0.171 ± 0.015
[2]
  pre-steady-state target cleavage rate: 0.00419 ± 0.0025

## UCCUGGAUGUGCUUGCAUAGUAUUAUAGUUA
[1]
  pre-steady-state target cleavage rate: 0.15 ± 0.025
[2]
  pre-steady-state target cleavage rate: 0.006 ± 0.0028

## UCCUGGAUCAGCUUGGUAAGUAUUUAGUUA
[1]
  pre-steady-state target cleavage rate: 0.0316 ± 0.0076
[2]
  pre-steady-state target cleavage rate: 0.00588 ± 0.0023

## UCCUGGAUGAGCUUGCUAGUAUUUAGUUA
[1]
  pre-steady-state target cleavage rate: 0.00709 ± 0.0035
[2]
  pre-steady-state target cleavage rate: 0.00421 ± 0.0027

## UCCUGGAUGUCCUAGCAUAGUAAUUAGUUA
[1]
  pre-steady-state target cleavage rate: 0.0282 ± 0.01
[2]
  pre-steady-state target cleavage rate: 0.00305 ± 0.0025

## UCCUGGAUGUGCAUGCAUAGUAUUUACUUA
[1]
  pre-steady-state target cleavage rate: 0.065 ± 0.018
[2]
  pre-steady-state target cleavage rate: 0.00616 ± 0.0026

## UCCUGGAUGAGCUUGCUUACUAUUUAGUUA
[1]
  pre-steady-state target cleavage rate: 0.0357 ± 0.0051
[2]
  pre-steady-state target cleavage rate: 0.00365 ± 0.0025

## UCCUGGAUGUGCUUGAAUAGUAUUUAGUUA
[1]
  pre-steady-state target cleavage rate: 0.127 ± 0.013
[2]
  pre-steady-state target cleavage rate: 0.00936 ± 0.0025

## UCCUGCUACAGCUUGCAAAGAAUUUAGUUA
[1]
  pre-steady-state target cleavage rate: 0.0168 ± 0.0052
[2]
  pre-steady-state target cleavage rate: 0.00324 ± 0.0017

## UCCUGGAUGAGCAUGCAUAGUAUUUAGAUA
[1]
  pre-steady-state target cleavage rate: 0.166 ± 0.024
[2]
  pre-steady-state target cleavage rate: 0.00498 ± 0.0025

## UCCUGGAUGUGCUUGCAUAGUAUUUAGUGUA
[1]
  pre-steady-state target cleavage rate: 0.101 ± 0.015
[2]
  pre-steady-state target cleavage rate: 0.00366 ± 0.0034

## UCCUGGAUGUGCUUGCUUAGUAUUUAGUAA
[1]
  pre-steady-state target cleavage rate: 0.0779 ± 0.014
[2]
  pre-steady-state target cleavage rate: 0.00576 ± 0.0018

## UCCUGGAUGUGGUUGCUUAGUAUUUAGUUA
[1]
  pre-steady-state target cleavage rate: 0.107 ± 0.02
[2]
  pre-steady-state target cleavage rate: 0.0132 ± 0.0037

## UCCUGGAUGUCGAUAGCAUAGUAUUUAGUUA
[1]
  pre-steady-state target cleavage rate: 0.0459 ± 0.014
[2]
  pre-steady-state target cleavage rate: 0.00341 ± 0.0026

## UCCUGGAUGUCCUUGCAGAGUAUUUAGUUA
[1]
  pre-steady-state target cleavage rate: 0.0231 ± 0.011
[2]
  pre-steady-state target cleavage rate: 0.00501 ± 0.0024

## UCCUCCUACAGCUUGCAUAGUAUUUCGUUA
[1]
  pre-steady-state target cleavage rate: 0.243 ± 0.043
[2]
  pre-steady-state target cleavage rate: 0.0033 ± 0.0031

## UCCUCCAAGAGCUUGCAUAGUAUUUAGUUA
[1]
  pre-steady-state target cleavage rate: 0.276 ± 0.013
[2]
  pre-steady-state target cleavage rate: 0.007 ± 0.0024

## UCCUGGAUGUCCUUGCAAAGUUUUUAGUUA
[1]
  pre-steady-state target cleavage rate: 0.0117 ± 0.0048
[2]
  pre-steady-state target cleavage rate: 0.00553 ± 0.0019

## UCCUGGAUGUCGUGGCAUAGUAUUUAGUUA
[1]
  pre-steady-state target cleavage rate: 0.0441 ± 0.011
[2]
  pre-steady-state target cleavage rate: 0.00558 ± 0.0029

## UCCUGGAUGUGCUAGCAUAGUAAUUAGUUA
[1]
  pre-steady-state target cleavage rate: 0.0614 ± 0.011
[2]
  pre-steady-state target cleavage rate: 0.00598 ± 0.0021

## UCCUGGAUGUCCAUGCAUAGUAUUUAGUUA
[1]
  pre-steady-state target cleavage rate: 0.0603 ± 0.016
[2]
  pre-steady-state target cleavage rate: 0.00432 ± 0.0026

## UCCUCCUACAGCUUGCAUAGUAUCUUAGUUA
[1]
  pre-steady-state target cleavage rate: 0.285 ± 0.022
[2]
  pre-steady-state target cleavage rate: 0.00811 ± 0.0026

## UCCUGCUACAGCUUGCAUAGUAUUUAGUCA
[1]
  pre-steady-state target cleavage rate: 0.202 ± 0.033
[2]
  pre-steady-state target cleavage rate: 0.00397 ± 0.0022

## UCCUGGAUGUCGUUGCUUAGUUUUUAGUUA
[1]
  pre-steady-state target cleavage rate: 0.00856 ± 0.0044
[2]
  pre-steady-state target cleavage rate: 0.00646 ± 0.0025

## UCCUGGAUGUCGUUGCAAAGUAUUUAGUAA
[1]
  pre-steady-state target cleavage rate: 0.0183 ± 0.0061
[2]
  pre-steady-state target cleavage rate: 0.00357 ± 0.0021

## UCCUGGAUGAGCUUGUAUAGUAUUUAGUUA
[1]
  pre-steady-state target cleavage rate: 0.181 ± 0.015
[2]
  pre-steady-state target cleavage rate: 0.0088 ± 0.0033

## UCCUGGAACAGCUUGGUAAGUAUUUAGUUA
[1]
  pre-steady-state target cleavage rate: 0.115 ± 0.014
[2]
  pre-steady-state target cleavage rate: 0.00498 ± 0.0019

## UCCUGGAUGUCGAUGCAUAGUAUUUAGUUC [g2:g17:cont:t1C]
[1]
  pre-steady-state target cleavage rate: 0.0657 ± 0.0091
[2]
  pre-steady-state target cleavage rate: 0.00831 ± 0.0023

## UCCUGGUACAGCUUGCUAAGUAUUUAGUUA
[1]
  pre-steady-state target cleavage rate: 0.123 ± 0.015
[2]
  pre-steady-state target cleavage rate: 0.00432 ± 0.0026

## UCCUGGAUGUCGUUGCAUAGUUUUUAGUUA
[1]
  pre-steady-state target cleavage rate: 0.00524 ± 0.0046
[2]
  pre-steady-state target cleavage rate: 0.00595 ± 0.0026

## UCCUGGAACAAGCUUGCAUAGUAUUUAGUUA
[1]
  pre-steady-state target cleavage rate: 0.224 ± 0.012
[2]
  pre-steady-state target cleavage rate: 0.0116 ± 0.003

## UCCUGGAUGUCGUUGCAUAGUAUUUAGUGUA
[1]
  pre-steady-state target cleavage rate: 0.17 ± 0.027
[2]
  pre-steady-state target cleavage rate: 0.00477 ± 0.0035

## UCCUGGAUCAGCUUGCUUAGUAUUUUGUUA
[1]
  pre-steady-state target cleavage rate: 0.16 ± 0.015
[2]
  pre-steady-state target cleavage rate: 0.00583 ± 0.0022

## UCCUGGAUGAGCUUGCAUAGUUAUUUAGUUA
[1]
  pre-steady-state target cleavage rate: 0.0115 ± 0.0045
[2]
  pre-steady-state target cleavage rate: 0.00489 ± 0.0022

## UCCUGGAUCAGCUUGCAUAGUUAUUAGUUA
[1]
  pre-steady-state target cleavage rate: 0.0248 ± 0.01
[2]
  pre-steady-state target cleavage rate: 0.00466 ± 0.0024

## UCCUGGAUGUCGAAGCAUGGUAUUUAGUUA
[1]
  pre-steady-state target cleavage rate: 0.0111 ± 0.0048
[2]
  pre-steady-state target cleavage rate: 0.00436 ± 0.0021

## UCCUGCUACAGCUACGAUAGUAUUUAGUUA
[1]
  pre-steady-state target cleavage rate: 0.243 ± 0.02
[2]
  pre-steady-state target cleavage rate: 0.00263 ± 0.0024

## UCCUGGAUGUCGUUGCAUAGUAAUUAGUUA
[1]
  pre-steady-state target cleavage rate: 0.116 ± 0.022
[2]
  pre-steady-state target cleavage rate: 0.00563 ± 0.002

## UCCUGGUACAGCUUGCAUAGUUUUAAGUUA
[1]
  pre-steady-state target cleavage rate: 0.0506 ± 0.014
[2]
  pre-steady-state target cleavage rate: 0.00428 ± 0.0033

## UCCUGGUACAGCUUGAUAGUAUUUAGUUA
[1]
  pre-steady-state target cleavage rate: 0.0803 ± 0.011
[2]
  pre-steady-state target cleavage rate: 0.00786 ± 0.0031

## UCCUCCUACAGCUUGGUUAGUAUUUAGUAA
[1]
  pre-steady-state target cleavage rate: 0.204 ± 0.022
[2]
  pre-steady-state target cleavage rate: 0.00554 ± 0.0017

## UCCUGGAUGUCGAACCAAAGUAUUUUGUUA
[1]
  pre-steady-state target cleavage rate: < 0.0001
[2]
  pre-steady-state target cleavage rate: < 0.0001

## UCCUGGAUGUGCAUGCAAAGUAUUUAGUUA
[1]
  pre-steady-state target cleavage rate: 0.0175 ± 0.0048
[2]
  pre-steady-state target cleavage rate: 0.00933 ± 0.0024

## UCCUGGUACAGCUUGCAUAGUAUUUAAUUA
[1]
  pre-steady-state target cleavage rate: 0.0793 ± 0.022
[2]
  pre-steady-state target cleavage rate: 0.00528 ± 0.0035

## UCCUGGAUGAGCUUGGAAAGUAUUUAGUUA
[1]
  pre-steady-state target cleavage rate: 0.0843 ± 0.011
[2]
  pre-steady-state target cleavage rate: 0.00571 ± 0.0018

## UCCUGGAUGUCCUUGCAUAGUACUUUAGUUA
[1]
  pre-steady-state target cleavage rate: 0.0282 ± 0.011
[2]
  pre-steady-state target cleavage rate: 0.00534 ± 0.0022

## UCCUGGAUGUCGUUGCAUAGUAUUUAGUCUA
[1]
  pre-steady-state target cleavage rate: 0.013 ± 0.0062
[2]
  pre-steady-state target cleavage rate: 0.00433 ± 0.0036

## UCCUGGAUCAGGAAGCAUAGUAUUUAGUAA
[1]
  pre-steady-state target cleavage rate: 0.0716 ± 0.014
[2]
  pre-steady-state target cleavage rate: 0.00297 ± 0.0022

## UCCUGCUACAGCUUGCAUAGUAUAUAGUUA
[1]
  pre-steady-state target cleavage rate: 0.227 ± 0.029
[2]
  pre-steady-state target cleavage rate: 0.00382 ± 0.0029

## UCCUGGAUCAGCUUGCAAGUAUUUAGUUA
[1]
  pre-steady-state target cleavage rate: 0.0793 ± 0.011
[2]
  pre-steady-state target cleavage rate: 0.00478 ± 0.0023

## UCCUGGAUCAGCAACCAUAGUAUUUAGAAA
[1]
  pre-steady-state target cleavage rate: 0.00948 ± 0.0046
[2]
  pre-steady-state target cleavage rate: < 0.0001

## UCCUGGAUGUGCUAGCAUAGAAUUUAGUUA
[1]
  pre-steady-state target cleavage rate: 0.0105 ± 0.0042
[2]
  pre-steady-state target cleavage rate: 0.00267 ± 0.0022

## UCCUGGAUGUGCUUGCAAGUAUUUAGUUA
[1]
  pre-steady-state target cleavage rate: 0.00781 ± 0.0036
[2]
  pre-steady-state target cleavage rate: 0.00503 ± 0.0024

## UCCUGGAUGAGCAUGCUUAGUAUUUAGUUA
[1]
  pre-steady-state target cleavage rate: 0.115 ± 0.011
[2]
  pre-steady-state target cleavage rate: 0.0087 ± 0.0027
